Measurements taken from paper PMC7862700, “An all-to-all approach to the identification of sequence-specific readers for epigenetic DNA modifications on cytosine”.

What was measured:
Assay in all cases: DAPPL (digital affinity profiling via proximity ligation, sequencing); 10 mM Tris-HCl pH 7.5, 50 mM NaCl, 1 mM DTT, 4% glycerol, room temperature, 30 min; GST-TFs on glutathione beads, 16-mer random dsDNA library, 0.1% formaldehyde crosslink after washing; high values mean tight binding
Conditions in all cases: protein: recombinant; tags: N-terminal GST; dsDNA, one strand shown
FEV = molecular target: T1, FEV (Homo sapiens, UniProt Q99581 1-238)
T1 sequence: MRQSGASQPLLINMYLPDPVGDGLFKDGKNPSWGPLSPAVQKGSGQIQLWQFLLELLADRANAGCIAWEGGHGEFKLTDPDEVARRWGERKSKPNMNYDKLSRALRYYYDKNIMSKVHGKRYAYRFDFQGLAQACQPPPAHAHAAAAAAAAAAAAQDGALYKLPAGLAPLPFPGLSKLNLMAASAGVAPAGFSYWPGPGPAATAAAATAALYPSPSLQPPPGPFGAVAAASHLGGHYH
Method in brief: (§1)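 The binding signal reported is, for every hexamer, its read frequency for a factor over its read frequency for the tag-only sample. Reads came from pools of yeast-expressed, GST-fused human transcription factors on glutathione beads, barcoded with DNA and mixed with that sample, which were incubated with 200 nmole of a random double-stranded 16-mer DNA library in Tris/NaCl/DTT/glycerol buffer at room temperature for 30 min. After washing, the pools were crosslinked with 0.1% formaldehyde, proximity-ligated with BsaI/T4 ligase for 1 h at 37 °C, PCR-amplified and sequenced on an Illumina NextSeq500.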

ETV5 = ETV5 (Homo sapiens, UniProt P41161 1-510)
ETV5, sequence (P41161 whole entry): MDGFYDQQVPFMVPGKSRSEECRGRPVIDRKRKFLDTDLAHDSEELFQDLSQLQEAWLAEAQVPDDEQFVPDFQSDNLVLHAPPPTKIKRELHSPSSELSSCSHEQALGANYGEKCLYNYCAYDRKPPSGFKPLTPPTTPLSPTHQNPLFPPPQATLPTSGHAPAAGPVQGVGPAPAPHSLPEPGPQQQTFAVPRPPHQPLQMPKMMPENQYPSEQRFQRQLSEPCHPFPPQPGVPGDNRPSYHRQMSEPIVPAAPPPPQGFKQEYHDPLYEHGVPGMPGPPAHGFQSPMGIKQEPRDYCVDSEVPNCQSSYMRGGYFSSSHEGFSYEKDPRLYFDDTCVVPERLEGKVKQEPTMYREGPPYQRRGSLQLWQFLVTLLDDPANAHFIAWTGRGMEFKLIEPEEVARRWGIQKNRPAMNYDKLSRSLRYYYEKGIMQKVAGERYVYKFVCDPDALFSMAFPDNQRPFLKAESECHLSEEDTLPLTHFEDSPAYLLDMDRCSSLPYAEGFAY
Method in brief: as §1

SPIC = molecular target: T2, SPIC (Homo sapiens, UniProt Q8N5J4 1-248)
T2 sequence: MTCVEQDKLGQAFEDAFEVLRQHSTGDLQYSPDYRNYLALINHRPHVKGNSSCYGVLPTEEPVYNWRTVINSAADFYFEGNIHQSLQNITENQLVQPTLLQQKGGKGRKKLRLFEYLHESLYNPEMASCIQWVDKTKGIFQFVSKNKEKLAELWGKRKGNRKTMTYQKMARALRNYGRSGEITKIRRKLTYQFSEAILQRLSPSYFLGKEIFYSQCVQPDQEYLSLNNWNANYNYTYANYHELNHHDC
Method in brief: as §1

ELF4 = ELF4 (Homo sapiens, UniProt Q99607 1-663)
ELF4, sequence (Q99607 whole entry): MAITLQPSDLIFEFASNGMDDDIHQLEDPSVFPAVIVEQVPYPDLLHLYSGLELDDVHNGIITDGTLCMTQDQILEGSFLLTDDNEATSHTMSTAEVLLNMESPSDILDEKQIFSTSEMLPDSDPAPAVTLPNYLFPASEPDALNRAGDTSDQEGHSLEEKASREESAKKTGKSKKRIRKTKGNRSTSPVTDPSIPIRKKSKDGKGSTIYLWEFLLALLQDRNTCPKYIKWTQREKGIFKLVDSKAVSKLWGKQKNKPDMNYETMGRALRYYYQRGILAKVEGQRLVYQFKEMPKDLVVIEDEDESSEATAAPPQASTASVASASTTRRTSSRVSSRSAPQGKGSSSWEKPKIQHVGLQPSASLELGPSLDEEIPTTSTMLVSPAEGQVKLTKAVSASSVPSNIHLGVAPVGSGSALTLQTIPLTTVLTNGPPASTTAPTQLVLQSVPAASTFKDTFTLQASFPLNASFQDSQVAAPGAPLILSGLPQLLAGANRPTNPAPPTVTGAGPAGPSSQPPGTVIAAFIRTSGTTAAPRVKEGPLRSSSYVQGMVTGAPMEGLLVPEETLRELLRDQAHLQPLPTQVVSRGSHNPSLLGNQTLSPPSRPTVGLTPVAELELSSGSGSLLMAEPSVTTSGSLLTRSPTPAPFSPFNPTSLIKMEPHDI
Method in brief: as §1

ELK4 = molecular target: T3, ELK4 (Homo sapiens, UniProt P28324-2 1-405)
T3 sequence: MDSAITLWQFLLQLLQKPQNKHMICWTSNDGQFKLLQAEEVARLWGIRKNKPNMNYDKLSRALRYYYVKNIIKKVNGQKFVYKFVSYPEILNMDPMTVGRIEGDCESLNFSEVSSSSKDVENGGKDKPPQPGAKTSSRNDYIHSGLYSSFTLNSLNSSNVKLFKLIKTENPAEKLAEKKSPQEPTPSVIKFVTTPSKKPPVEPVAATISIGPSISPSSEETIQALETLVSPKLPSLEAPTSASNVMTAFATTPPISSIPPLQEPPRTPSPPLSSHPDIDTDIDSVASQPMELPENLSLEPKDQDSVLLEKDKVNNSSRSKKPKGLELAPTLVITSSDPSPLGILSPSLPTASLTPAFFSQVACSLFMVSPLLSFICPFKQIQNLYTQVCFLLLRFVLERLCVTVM
Method in brief: as §1

ETV2 = molecular target: T4, ETV2 (Homo sapiens, UniProt O00321 1-342)
T4 sequence: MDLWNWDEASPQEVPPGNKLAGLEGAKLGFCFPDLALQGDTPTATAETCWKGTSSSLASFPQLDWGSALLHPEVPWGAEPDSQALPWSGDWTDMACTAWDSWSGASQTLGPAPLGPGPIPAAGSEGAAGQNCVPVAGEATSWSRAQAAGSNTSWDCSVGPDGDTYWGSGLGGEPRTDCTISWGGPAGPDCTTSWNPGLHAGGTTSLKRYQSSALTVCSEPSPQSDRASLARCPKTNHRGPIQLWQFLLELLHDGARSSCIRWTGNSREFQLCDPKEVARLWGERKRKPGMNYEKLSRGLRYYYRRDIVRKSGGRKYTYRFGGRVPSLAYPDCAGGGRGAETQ
Method in brief: as §1

ELF3 = molecular target: T5, ELF3 (Homo sapiens, UniProt P78545 1-371)
T5 sequence: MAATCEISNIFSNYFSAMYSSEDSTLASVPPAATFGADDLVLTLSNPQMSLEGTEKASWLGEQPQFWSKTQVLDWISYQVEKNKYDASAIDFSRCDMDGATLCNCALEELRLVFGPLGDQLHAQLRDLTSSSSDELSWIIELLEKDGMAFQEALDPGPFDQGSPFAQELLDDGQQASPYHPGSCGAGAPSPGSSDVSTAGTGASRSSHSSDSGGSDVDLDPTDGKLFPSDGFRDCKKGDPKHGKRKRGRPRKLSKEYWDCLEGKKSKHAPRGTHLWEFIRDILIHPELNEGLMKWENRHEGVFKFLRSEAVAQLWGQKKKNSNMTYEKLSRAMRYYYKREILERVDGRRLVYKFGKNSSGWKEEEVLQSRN
Method in brief: as §1

ETV1 = ETV1 (Homo sapiens, UniProt P50549 1-477)
ETV1, sequence (P50549 whole entry): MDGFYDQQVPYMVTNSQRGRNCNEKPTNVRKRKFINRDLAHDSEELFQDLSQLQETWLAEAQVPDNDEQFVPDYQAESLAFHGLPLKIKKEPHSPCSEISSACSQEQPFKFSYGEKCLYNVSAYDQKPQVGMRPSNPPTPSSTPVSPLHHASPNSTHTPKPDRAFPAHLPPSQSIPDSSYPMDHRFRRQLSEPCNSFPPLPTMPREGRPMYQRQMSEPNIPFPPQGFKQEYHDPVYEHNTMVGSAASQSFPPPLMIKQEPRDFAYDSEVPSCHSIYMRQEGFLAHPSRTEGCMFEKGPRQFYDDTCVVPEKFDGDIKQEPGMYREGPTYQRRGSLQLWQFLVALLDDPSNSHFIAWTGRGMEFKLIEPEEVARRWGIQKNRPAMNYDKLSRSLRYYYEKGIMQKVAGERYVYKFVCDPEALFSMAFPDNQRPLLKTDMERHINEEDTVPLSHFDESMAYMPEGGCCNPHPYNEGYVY
Method in brief: as §1

ERF = molecular target: T6, ERF (Homo sapiens, UniProt P50548 1-548)
T6 sequence: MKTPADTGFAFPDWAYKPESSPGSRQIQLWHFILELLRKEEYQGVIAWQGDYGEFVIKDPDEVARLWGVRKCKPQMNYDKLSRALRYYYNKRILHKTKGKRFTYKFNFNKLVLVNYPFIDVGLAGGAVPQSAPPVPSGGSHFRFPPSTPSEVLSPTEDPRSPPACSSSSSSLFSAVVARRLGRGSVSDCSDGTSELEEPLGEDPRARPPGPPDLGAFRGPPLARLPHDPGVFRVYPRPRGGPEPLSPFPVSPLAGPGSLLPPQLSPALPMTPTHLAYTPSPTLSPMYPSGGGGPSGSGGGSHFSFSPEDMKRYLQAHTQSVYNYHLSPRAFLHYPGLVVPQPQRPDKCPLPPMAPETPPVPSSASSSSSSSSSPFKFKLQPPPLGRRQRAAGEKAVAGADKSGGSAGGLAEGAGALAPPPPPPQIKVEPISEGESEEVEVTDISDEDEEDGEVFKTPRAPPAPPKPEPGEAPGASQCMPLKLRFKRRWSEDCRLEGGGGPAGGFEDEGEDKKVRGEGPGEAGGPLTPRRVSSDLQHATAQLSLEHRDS
Method in brief: as §1

ETV3L = molecular target: T7, ETV3L (Homo sapiens, UniProt Q6ZN32 1-361)
T7 sequence: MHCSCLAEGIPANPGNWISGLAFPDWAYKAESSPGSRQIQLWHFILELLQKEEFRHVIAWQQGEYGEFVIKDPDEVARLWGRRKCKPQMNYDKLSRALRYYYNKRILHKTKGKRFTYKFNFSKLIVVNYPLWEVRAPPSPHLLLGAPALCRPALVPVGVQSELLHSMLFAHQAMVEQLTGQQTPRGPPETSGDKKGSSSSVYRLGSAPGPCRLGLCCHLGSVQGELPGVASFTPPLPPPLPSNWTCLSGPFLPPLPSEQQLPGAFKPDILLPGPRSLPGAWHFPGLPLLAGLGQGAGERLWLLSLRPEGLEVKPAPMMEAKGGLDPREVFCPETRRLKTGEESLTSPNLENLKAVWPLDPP
Method in brief: as §1

ETS2 = molecular target: T8, ETS2 (Homo sapiens, UniProt P15036 1-469)
T8 sequence: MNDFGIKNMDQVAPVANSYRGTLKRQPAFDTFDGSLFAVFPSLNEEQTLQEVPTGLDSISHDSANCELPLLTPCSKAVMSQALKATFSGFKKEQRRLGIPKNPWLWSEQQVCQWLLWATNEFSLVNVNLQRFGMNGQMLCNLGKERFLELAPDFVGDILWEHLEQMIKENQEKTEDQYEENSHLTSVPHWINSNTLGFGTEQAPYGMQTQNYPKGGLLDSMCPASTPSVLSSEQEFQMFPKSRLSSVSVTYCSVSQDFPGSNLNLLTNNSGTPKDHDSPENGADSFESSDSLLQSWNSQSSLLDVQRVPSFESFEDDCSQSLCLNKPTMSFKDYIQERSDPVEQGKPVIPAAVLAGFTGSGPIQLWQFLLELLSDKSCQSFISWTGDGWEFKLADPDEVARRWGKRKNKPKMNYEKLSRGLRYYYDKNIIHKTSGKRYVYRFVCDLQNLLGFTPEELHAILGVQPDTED
Method in brief: as §1

SPDEF = molecular target: T9, SPDEF (Homo sapiens, UniProt O95238 1-335)
T9 sequence: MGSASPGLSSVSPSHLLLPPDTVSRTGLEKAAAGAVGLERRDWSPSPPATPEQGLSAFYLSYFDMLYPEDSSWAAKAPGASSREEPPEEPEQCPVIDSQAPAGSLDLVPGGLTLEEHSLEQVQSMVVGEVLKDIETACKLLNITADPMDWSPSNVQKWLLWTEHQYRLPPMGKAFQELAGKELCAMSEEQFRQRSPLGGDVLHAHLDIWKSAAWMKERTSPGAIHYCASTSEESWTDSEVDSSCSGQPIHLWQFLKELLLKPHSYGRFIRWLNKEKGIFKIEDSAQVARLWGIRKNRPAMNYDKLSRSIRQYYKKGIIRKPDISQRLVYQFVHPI
Method in brief: as §1

ETV7 = molecular target: T10, ETV7 (Homo sapiens, UniProt Q9Y603 1-341)
T10 sequence: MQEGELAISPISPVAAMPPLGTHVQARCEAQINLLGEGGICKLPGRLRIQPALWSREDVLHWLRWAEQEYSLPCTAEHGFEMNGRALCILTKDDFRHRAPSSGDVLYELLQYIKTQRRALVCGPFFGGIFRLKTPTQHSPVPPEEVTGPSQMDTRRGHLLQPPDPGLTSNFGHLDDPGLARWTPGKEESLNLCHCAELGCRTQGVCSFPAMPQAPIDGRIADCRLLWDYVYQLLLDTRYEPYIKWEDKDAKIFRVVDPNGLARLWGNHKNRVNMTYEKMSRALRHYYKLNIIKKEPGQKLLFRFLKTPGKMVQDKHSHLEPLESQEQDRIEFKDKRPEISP
Method in brief: as §1

ELF5 = molecular target: T11, ELF5 (Homo sapiens, UniProt Q9UKW6-2 1-255)
T11 sequence: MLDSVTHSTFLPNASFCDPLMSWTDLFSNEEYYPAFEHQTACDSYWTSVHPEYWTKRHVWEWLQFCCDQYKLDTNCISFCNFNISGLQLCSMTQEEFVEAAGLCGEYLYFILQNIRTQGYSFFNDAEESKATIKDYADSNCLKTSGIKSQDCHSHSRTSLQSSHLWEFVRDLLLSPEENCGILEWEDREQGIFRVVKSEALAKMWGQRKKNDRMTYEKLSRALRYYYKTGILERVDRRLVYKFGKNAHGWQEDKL
Method in brief: as §1

ETV3 = molecular target: T12, ETV3 (Homo sapiens, UniProt P41162-2 1-143)
T12 sequence: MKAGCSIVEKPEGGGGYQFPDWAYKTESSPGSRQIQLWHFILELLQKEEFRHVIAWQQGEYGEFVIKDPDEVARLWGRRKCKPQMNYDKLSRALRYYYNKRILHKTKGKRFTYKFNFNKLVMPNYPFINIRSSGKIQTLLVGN
Method in brief: as §1

ETV6 = ETV6 (Homo sapiens, UniProt P41212 1-452)
ETV6, sequence (P41212 whole entry): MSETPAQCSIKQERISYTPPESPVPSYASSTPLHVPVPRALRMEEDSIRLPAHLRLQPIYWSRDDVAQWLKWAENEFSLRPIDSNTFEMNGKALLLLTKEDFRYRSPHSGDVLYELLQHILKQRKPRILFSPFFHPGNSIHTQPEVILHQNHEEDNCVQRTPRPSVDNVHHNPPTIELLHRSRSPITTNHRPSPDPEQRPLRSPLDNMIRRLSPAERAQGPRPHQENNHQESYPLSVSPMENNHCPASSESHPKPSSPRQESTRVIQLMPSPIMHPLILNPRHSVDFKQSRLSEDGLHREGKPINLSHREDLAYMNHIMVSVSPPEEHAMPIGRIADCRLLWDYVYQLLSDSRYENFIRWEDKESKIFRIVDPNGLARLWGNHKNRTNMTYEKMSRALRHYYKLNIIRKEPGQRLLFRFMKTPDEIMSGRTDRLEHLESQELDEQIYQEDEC
Method in brief: as §1

Row | Sequence | binding signal (FEV) | binding signal (ETV5) | binding signal (SPIC) | binding signal (ELF4) | binding signal (ELK4) | binding signal (ETV2) | binding signal (ELF3) | binding signal (ETV1) | binding signal (ERF) | binding signal (ETV3L) | binding signal (ETS2) | binding signal (SPDEF) | binding signal (ETV7) | binding signal (ELF5) | binding signal (ETV3) | binding signal (ETV6)
1 | CCCATC | 1.06 fold enrichment (6-mer frequency, TF over GST control) | 1.16 fold enrichment (6-mer frequency, TF over GST control) | 1.27 fold enrichment (6-mer frequency, TF over GST control) | 1.17 fold enrichment (6-mer frequency, TF over GST control) | 1.3 fold enrichment (6-mer frequency, TF over GST control) | 1.04 fold enrichment (6-mer frequency, TF over GST control) | 1.09 fold enrichment (6-mer frequency, TF over GST control) | 1.18 fold enrichment (6-mer frequency, TF over GST control) | 1.25 fold enrichment (6-mer frequency, TF over GST control) | 1.15 fold enrichment (6-mer frequency, TF over GST control) | 1.22 fold enrichment (6-mer frequency, TF over GST control) | 1.07 fold enrichment (6-mer frequency, TF over GST control) | 1.08 fold enrichment (6-mer frequency, TF over GST control) | 1.21 fold enrichment (6-mer frequency, TF over GST control) | 1.14 fold enrichment (6-mer frequency, TF over GST control) | 1.1 fold enrichment (6-mer frequency, TF over GST control)
2 | TGTCAT | 1.1 fold enrichment (6-mer frequency, TF over GST control) | 1.18 fold enrichment (6-mer frequency, TF over GST control) | 1.16 fold enrichment (6-mer frequency, TF over GST control) | 1.13 fold enrichment (6-mer frequency, TF over GST control) | 1.08 fold enrichment (6-mer frequency, TF over GST control) | 1.11 fold enrichment (6-mer frequency, TF over GST control) | 1.06 fold enrichment (6-mer frequency, TF over GST control) | 1.18 fold enrichment (6-mer frequency, TF over GST control) | 1.38 fold enrichment (6-mer frequency, TF over GST control) | 1.19 fold enrichment (6-mer frequency, TF over GST control) | 1.12 fold enrichment (6-mer frequency, TF over GST control) | 1.17 fold enrichment (6-mer frequency, TF over GST control) | 1.1 fold enrichment (6-mer frequency, TF over GST control) | 1.09 fold enrichment (6-mer frequency, TF over GST control) | 1.12 fold enrichment (6-mer frequency, TF over GST control) | 1.11 fold enrichment (6-mer frequency, TF over GST control)
